Laboratory results: PMC7862700, “An all-to-all approach to the identification of sequence-specific readers for epigenetic DNA modifications on cytosine”

Experiments:
Assay in all cases: DAPPL (digital affinity profiling via proximity ligation, sequencing); 10 mM Tris-HCl pH 7.5, 50 mM NaCl, 1 mM DTT, 4% glycerol, room temperature, 30 min; GST-TFs on glutathione beads, 16-mer random dsDNA library, 0.1% formaldehyde crosslink after washing; high values mean tight binding
Conditions in all cases: protein: recombinant; tags: N-terminal GST; dsDNA, one strand shown
ELK1 = target: T1, ELK1 (Homo sapiens, UniProt P19419 1-428)
T1 sequence: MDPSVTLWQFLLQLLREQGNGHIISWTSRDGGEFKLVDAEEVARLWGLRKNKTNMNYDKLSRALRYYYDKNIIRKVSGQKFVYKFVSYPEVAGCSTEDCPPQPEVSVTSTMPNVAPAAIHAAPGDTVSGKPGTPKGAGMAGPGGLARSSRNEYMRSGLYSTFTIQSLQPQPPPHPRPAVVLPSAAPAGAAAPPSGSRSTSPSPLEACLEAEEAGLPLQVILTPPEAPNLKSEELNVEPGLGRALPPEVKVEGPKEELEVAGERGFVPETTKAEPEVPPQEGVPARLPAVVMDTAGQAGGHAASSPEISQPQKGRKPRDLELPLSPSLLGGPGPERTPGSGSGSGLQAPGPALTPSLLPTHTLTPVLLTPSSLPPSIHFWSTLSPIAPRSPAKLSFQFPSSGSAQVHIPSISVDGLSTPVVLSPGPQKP
Procedure, shortened: (§1)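 A tag-only sample was pooled with DNA-barcoded human transcription factors that had been expressed in yeast as GST fusions and captured on glutathione beads. The pools were incubated for 30 min at room temperature with 200 nmole of a random double-stranded 16-mer DNA library in Tris/NaCl/DTT/glycerol buffer, then washed, crosslinked with 0.1% formaldehyde, proximity-ligated (BsaI/T4 ligase, 1 h, 37 °C), PCR-amplified and sequenced on an Illumina NextSeq500. Binding signal is each hexamer's read frequency for a factor divided by its frequency for the tag-only sample.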

GABPA = target: T2, GABPA (Homo sapiens, UniProt Q06546 1-454)
T2 sequence: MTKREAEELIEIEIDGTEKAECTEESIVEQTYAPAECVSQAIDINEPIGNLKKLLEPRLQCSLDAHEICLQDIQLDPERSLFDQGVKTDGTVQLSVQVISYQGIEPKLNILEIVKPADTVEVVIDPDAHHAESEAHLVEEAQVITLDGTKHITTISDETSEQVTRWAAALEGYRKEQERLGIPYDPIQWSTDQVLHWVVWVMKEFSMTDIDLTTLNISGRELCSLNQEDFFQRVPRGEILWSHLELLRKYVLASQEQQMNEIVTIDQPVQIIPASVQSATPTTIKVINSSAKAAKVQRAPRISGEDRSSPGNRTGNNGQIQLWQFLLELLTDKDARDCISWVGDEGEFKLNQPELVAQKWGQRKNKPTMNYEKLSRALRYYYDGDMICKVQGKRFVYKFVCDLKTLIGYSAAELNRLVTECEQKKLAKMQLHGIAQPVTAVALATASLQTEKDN
Procedure, shortened: as §1

ERG = target: T3, ERG (Homo sapiens, UniProt P11308 1-479)
T3 sequence: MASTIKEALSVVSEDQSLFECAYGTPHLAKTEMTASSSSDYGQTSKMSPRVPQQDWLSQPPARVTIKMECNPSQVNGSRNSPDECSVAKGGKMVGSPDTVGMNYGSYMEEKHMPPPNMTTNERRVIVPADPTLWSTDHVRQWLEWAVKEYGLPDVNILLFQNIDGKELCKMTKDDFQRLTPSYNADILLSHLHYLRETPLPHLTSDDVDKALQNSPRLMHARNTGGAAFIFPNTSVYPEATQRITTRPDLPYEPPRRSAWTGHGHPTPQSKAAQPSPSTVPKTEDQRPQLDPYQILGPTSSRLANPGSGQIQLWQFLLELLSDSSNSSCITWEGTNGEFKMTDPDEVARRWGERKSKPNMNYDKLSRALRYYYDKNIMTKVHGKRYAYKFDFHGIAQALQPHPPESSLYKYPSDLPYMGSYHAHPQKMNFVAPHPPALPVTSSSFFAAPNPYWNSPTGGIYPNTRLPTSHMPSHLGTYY
Procedure, shortened: as §1

ELF1 = ELF1 (Homo sapiens, UniProt P32519 1-619)
Sequence of ELF1 (P32519 whole entry): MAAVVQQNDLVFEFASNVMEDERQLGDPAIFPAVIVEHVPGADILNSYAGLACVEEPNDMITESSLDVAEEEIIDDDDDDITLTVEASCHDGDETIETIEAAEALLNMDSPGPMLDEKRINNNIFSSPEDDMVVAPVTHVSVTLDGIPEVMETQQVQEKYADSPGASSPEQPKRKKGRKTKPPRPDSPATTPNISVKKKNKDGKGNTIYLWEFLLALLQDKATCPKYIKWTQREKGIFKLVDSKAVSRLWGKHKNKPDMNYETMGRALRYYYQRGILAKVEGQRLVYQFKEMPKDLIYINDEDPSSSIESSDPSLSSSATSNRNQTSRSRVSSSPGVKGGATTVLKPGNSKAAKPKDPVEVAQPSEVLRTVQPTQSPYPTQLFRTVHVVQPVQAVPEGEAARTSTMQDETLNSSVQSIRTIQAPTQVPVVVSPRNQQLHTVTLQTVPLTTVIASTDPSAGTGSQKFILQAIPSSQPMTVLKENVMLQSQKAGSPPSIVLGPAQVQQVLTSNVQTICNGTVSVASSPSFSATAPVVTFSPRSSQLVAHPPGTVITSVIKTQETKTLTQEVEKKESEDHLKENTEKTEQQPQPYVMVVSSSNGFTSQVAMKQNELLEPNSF
Procedure, shortened: as §1

EHF = target: T4, EHF (Homo sapiens, UniProt Q9NZC4 1-300)
T4 sequence: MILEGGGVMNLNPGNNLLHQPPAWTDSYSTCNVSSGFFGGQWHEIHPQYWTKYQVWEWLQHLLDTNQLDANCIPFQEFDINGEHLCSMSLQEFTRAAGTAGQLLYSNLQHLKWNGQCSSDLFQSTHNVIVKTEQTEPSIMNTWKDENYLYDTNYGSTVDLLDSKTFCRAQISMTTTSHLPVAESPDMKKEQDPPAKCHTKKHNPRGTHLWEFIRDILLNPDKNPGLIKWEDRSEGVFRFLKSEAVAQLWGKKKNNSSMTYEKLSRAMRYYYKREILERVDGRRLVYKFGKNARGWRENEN
Procedure, shortened: as §1

FEV = target: T5, FEV (Homo sapiens, UniProt Q99581 1-238)
T5 sequence: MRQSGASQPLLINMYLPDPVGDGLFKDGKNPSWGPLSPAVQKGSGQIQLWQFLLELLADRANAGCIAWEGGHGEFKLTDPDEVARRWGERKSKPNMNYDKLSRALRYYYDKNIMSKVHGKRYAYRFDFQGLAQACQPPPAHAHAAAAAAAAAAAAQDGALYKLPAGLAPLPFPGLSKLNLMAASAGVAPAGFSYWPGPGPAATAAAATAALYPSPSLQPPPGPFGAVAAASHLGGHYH
Procedure, shortened: as §1

ETV5 = ETV5 (Homo sapiens, UniProt P41161 1-510)
Sequence of ETV5 (P41161 whole entry): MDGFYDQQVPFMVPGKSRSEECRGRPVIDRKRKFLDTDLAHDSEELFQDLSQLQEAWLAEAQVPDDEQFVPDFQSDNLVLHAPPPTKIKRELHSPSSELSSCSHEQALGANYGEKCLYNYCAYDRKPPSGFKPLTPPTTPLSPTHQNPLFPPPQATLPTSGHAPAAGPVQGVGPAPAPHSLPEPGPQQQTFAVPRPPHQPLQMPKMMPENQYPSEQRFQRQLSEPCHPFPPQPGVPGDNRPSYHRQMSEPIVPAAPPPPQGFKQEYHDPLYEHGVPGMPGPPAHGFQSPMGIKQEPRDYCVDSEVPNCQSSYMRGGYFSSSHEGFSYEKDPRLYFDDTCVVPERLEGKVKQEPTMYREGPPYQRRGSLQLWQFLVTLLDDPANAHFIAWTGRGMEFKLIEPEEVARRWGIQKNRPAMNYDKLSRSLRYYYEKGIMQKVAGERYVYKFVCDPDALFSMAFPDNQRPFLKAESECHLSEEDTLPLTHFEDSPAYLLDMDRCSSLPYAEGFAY
Procedure, shortened: as §1

ELF4 = ELF4 (Homo sapiens, UniProt Q99607 1-663)
Sequence of ELF4 (Q99607 whole entry): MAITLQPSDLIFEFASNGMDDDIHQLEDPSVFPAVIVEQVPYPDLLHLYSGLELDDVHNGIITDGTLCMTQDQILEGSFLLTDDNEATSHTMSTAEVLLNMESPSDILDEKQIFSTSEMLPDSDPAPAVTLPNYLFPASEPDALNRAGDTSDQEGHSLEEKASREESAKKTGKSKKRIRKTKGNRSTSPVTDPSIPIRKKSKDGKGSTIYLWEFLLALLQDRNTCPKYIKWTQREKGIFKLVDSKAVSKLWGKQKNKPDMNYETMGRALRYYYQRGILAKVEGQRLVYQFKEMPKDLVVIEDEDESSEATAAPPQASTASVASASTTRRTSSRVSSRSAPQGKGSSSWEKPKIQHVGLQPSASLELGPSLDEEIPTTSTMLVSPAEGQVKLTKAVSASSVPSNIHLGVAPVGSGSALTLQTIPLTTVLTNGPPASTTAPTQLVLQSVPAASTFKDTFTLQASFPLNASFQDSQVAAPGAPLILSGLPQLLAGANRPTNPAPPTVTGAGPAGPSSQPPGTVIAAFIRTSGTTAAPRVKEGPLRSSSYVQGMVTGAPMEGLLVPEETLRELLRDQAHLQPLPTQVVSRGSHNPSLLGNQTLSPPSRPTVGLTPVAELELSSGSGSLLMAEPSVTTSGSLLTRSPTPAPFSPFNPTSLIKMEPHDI
Procedure, shortened: as §1

ELK4 = target: T6, ELK4 (Homo sapiens, UniProt P28324-2 1-405)
T6 sequence: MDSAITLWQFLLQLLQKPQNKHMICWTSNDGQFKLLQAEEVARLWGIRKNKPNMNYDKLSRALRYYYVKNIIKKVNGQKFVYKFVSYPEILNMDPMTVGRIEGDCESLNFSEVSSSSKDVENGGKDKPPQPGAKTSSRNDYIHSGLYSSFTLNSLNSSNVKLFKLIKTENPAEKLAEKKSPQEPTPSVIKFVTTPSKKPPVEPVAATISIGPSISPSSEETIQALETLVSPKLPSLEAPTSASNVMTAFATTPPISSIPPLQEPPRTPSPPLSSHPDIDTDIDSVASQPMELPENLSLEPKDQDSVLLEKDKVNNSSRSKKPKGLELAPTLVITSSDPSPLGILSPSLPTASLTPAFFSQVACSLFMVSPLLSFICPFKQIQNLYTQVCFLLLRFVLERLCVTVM
Procedure, shortened: as §1

ETV2 = target: T7, ETV2 (Homo sapiens, UniProt O00321 1-342)
T7 sequence: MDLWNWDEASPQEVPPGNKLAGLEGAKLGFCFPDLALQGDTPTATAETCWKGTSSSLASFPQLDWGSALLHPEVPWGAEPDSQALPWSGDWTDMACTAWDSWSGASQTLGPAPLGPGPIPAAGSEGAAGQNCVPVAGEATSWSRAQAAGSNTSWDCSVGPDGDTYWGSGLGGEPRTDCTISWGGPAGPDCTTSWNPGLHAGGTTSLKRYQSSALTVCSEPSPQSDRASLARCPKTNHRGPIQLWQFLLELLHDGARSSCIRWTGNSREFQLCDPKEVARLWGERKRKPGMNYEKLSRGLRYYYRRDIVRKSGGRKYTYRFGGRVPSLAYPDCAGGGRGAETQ
Procedure, shortened: as §1

ERF = target: T8, ERF (Homo sapiens, UniProt P50548 1-548)
T8 sequence: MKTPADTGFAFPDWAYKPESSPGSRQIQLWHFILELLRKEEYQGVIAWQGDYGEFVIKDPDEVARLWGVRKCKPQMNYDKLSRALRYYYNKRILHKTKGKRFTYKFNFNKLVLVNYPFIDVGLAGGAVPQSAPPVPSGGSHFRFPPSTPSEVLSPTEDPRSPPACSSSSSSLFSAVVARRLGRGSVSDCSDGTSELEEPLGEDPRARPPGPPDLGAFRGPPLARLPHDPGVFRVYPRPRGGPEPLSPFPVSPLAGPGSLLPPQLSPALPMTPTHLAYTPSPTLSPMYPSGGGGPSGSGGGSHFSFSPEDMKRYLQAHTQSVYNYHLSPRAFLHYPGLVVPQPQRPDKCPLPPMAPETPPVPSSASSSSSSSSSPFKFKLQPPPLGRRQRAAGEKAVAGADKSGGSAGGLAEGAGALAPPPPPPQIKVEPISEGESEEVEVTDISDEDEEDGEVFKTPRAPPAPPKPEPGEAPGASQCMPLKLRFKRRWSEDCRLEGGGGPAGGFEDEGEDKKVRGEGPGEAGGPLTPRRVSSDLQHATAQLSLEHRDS
Procedure, shortened: as §1

ETV3L = target: T9, ETV3L (Homo sapiens, UniProt Q6ZN32 1-361)
T9 sequence: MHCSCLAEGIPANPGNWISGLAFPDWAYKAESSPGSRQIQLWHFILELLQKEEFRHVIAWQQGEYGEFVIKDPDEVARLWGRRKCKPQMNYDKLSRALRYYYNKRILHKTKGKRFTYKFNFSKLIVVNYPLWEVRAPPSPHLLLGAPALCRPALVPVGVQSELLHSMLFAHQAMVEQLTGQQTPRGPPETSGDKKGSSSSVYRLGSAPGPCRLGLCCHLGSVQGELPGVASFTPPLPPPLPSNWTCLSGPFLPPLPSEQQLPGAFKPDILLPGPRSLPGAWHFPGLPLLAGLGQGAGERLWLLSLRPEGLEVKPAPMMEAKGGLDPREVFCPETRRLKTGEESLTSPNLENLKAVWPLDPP
Procedure, shortened: as §1

ETS2 = target: T10, ETS2 (Homo sapiens, UniProt P15036 1-469)
T10 sequence: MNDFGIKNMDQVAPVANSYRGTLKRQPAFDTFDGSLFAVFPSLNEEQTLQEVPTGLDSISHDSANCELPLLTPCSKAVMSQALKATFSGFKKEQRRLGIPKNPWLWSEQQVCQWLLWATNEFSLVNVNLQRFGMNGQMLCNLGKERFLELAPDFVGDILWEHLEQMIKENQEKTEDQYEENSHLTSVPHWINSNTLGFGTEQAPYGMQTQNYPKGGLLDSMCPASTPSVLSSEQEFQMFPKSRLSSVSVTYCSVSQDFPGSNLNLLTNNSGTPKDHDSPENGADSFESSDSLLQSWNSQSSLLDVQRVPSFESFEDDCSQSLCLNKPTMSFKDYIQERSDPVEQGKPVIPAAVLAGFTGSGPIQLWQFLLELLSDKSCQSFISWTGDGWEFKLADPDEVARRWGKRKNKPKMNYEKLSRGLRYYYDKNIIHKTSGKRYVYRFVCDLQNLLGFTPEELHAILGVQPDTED
Procedure, shortened: as §1

ETV7 = target: T11, ETV7 (Homo sapiens, UniProt Q9Y603 1-341)
T11 sequence: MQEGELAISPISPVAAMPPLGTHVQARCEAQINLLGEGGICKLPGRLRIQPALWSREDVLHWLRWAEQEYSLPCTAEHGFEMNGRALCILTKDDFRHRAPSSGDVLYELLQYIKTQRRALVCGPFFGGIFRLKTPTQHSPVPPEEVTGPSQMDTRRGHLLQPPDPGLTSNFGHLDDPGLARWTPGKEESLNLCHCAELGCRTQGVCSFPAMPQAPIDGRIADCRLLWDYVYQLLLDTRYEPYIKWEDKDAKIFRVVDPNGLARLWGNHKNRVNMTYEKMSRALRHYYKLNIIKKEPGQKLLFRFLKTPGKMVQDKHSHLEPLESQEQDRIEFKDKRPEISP
Procedure, shortened: as §1

## ACAGCA
ELK1
  binding signal: 1.03 fold enrichment (6-mer frequency, TF over GST control)
GABPA
  binding signal: 1.08 fold enrichment (6-mer frequency, TF over GST control)
ERG
  binding signal: 1 fold enrichment (6-mer frequency, TF over GST control)
ELF1
  binding signal: 1.06 fold enrichment (6-mer frequency, TF over GST control)
EHF
  binding signal: 1.03 fold enrichment (6-mer frequency, TF over GST control)
FEV
  binding signal: 1 fold enrichment (6-mer frequency, TF over GST control)
ETV5
  binding signal: 1.03 fold enrichment (6-mer frequency, TF over GST control)
ELF4
  binding signal: 1.04 fold enrichment (6-mer frequency, TF over GST control)
ELK4
  binding signal: 1.02 fold enrichment (6-mer frequency, TF over GST control)
ETV2
  binding signal: 1.06 fold enrichment (6-mer frequency, TF over GST control)
ERF
  binding signal: 1.07 fold enrichment (6-mer frequency, TF over GST control)
ETV3L
  binding signal: 1.06 fold enrichment (6-mer frequency, TF over GST control)
ETS2
  binding signal: 1.09 fold enrichment (6-mer frequency, TF over GST control)
ETV7
  binding signal: 1.15 fold enrichment (6-mer frequency, TF over GST control)
